Laboratory results: PMC9426499

biological target: ParRC(pCW3) (Clostridium perfringens plasmid pCW3, UniProt Q1PLJ8 1-87); test: SPR; high values mean tight binding; conditions: protein: recombinant; tags: C-terminal His6; chain copies: 4; label: 3' 20-nt overhang of comp strand annealed to immobilized 5'-biotin ReDCaT linker; dsDNA, one strand shown

| Sequence | binding signal |
| --- | --- |
| CATAAACATCACAATTTTACGTAATTTAGA | 348 RU |
| AATATAAAAACATAAACATCACAATTTTAC | 155 RU |
| AAACATCACAATTTTACGGAAAATGCTTGA | 282 RU |
| ATTTTACGGAAAATGCTTGATTTAGATTGA | 9.2 RU |
| ACAATTTTACATAATAGAAAGGATTGATAA | 4.3 RU |
| AAAATGAAAAAAACATCACAATTTTACGGA | 250 RU |
| TTTTGCAAGTAAAAAACATCACAATTTTAC | 217 RU |
| AATTAAAAACATCACAATTTTACGTAATGA | 256 RU |
| AATTTTACATAATAGAAAGGATTGATAAAA | 3.1 RU |
| ATCACAATTTTACGTAATGACAGTTTGTTG | 54.7 RU |
| AAAAAACATCACAATTTTACATAATAGAAA | 311 RU |
| ACAATTTTACGTAATTTAGATTTTGCAAGT | 48.4 RU |
| GTAATTTAGATTTTGCAAGTAAAAAACATC | 42.6 RU |
